In PubChem BioAssay (NCI):
About 83,000 compounds went through this panel and 20% of them were active in at least one assay; those are over-represented in the sample as a whole.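 Step 1: grow cells in 96-well plates. Step 2: add test compound at a single concentration. Step 3: incubate 48 h. Step 4: record percent growth.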 A number with no mark means an inactive call. Calls of active or inactive are those of the source. Rule for the calls: active = growth percent below 10; inactive = the rest.

Legend:
Assay in all cases: NCI-60 one-dose screen, 48 h (100 = growth as untreated, 0 = no growth, -100 = all killed)
Conditions in all cases: 10 µM unless noted
DU-145 prostate = tested on: DU-145 prostate
K-562 leukemia = tested on: K-562 leukemia
MALME-3M melanoma = tested on: MALME-3M melanoma
MDA-MB-231 breast = tested on: MDA-MB-231 breast
RXF 393 renal = tested on: RXF 393 renal
SF-268 CNS = tested on: SF-268 CNS
SF-295 CNS = tested on: SF-295 CNS
SF-539 CNS = tested on: SF-539 CNS
UACC-257 melanoma = tested on: UACC-257 melanoma
M14 melanoma = tested on: M14 melanoma
HCT-15 colon = tested on: HCT-15 colon
HT29 colon = tested on: HT29 colon
SNB-75 CNS = tested on: SNB-75 CNS
SNB-19 CNS = tested on: SNB-19 CNS
U251 CNS = tested on: U251 CNS
PC-3 prostate = tested on: PC-3 prostate
SK-MEL-5 melanoma = tested on: SK-MEL-5 melanoma
UACC-62 melanoma = tested on: UACC-62 melanoma
LOX IMVI melanoma = tested on: LOX IMVI melanoma
SK-MEL-28 melanoma = tested on: SK-MEL-28 melanoma

SMILES	growth (DU-145 prostate)	growth (K-562 leukemia)	growth (MALME-3M melanoma)	growth (MDA-MB-231 breast)	growth (RXF 393 renal)	growth (SF-268 CNS)	growth (SF-295 CNS)	growth (SF-539 CNS)	growth (UACC-257 melanoma)	growth (M14 melanoma)	growth (HCT-15 colon)	growth (HT29 colon)	growth (SNB-75 CNS)	growth (SNB-19 CNS)	growth (U251 CNS)	growth (PC-3 prostate)	growth (SK-MEL-5 melanoma)	growth (UACC-62 melanoma)	growth (LOX IMVI melanoma)	growth (SK-MEL-28 melanoma)
NC(=O)c1noc(C(=O)c2ccccc2)c1N	104%	89.5%	101%	109%	96.2%	98.4%	98.9%	107%	102%	110%	89.4%	83.6%	95.9%	90.4%	85.8%	90.9%	97.9%	96.6%	98.8%	98.6%
Nc1cc2nc3ccccc3oc-2cc1=O	-97.1% (active)	10.6%	-45.8% (active)	59.8%	81.1%	38.5%	-11.1% (active)	-20% (active)	31.7%	-83.6% (active)	18.2%	38.8%	-86% (active)	80.8%	35.6%	27.8%	-97.9% (active)	-75.2% (active)	-11.4% (active)	-56.2% (active)
COc1ccc2[nH]c(C(=O)OCc3ccc4cccc(O)c4n3)cc2c1	-91.8% (active)	-3.39% (active)	-76.2% (active)	-70.8% (active)	-92.2% (active)	-65.6% (active)	73.7%	-92.7% (active)	-70.7% (active)	-75.6% (active)	-43.8% (active)	-73.1% (active)	-29.1% (active)	50.8%	22.1%	-55.7% (active)	-56.9% (active)	–	-89.1% (active)	–
Cc1cc(C)c2c(NC(=O)Nc3ccc(Cl)c(Cl)c3)n[nH]c2n1	105%	91%	90.4%	104%	105%	103%	93.4%	112%	110%	109%	100%	96.9%	88.7%	101%	102%	103%	103%	103%	99.8%	104%
N#Cc1c(NN)n(C2OC(CO)C(O)C2O)c2ncnc(N)c12 (stereo not drawn)	-0.273% (active)	-46.1% (active)	-9.07% (active)	15.2%	-53.1% (active)	15.1%	56.9%	-5.9% (active)	-26.3% (active)	-18.3% (active)	3.17% (active)	4.15% (active)	35.2%	54.7%	34.5%	6.48% (active)	-67.5% (active)	-39.3% (active)	-4.81% (active)	-15.1% (active)
CCCCN(CCCC)CCCN=c1nc2c(c(N)n1-c1ccccc1)c(=S)n(-c1ccccc1)c(=S)n2-c1ccccc1	-100% (active)	-90.3% (active)	-91.5% (active)	-89.1% (active)	-67.7% (active)	-94% (active)	-100% (active)	-97.7% (active)	-73.1% (active)	-86.3% (active)	-73.3% (active)	-63.3% (active)	-94.2% (active)	-87.4% (active)	-100% (active)	-70.8% (active)	-100% (active)	-99.4% (active)	-89.7% (active)	-100% (active)
CCN(CC)CCCC(C)Nc1cnc(C(=O)Nc2cc(C)cc3cccnc23)cn1 (stereo not drawn)	80.7%	25.9%	107%	89.2%	72.3%	66.1%	98.9%	86.9%	71.7%	98.6%	59.9%	37.3%	78.3%	89.2%	78.4%	83.1%	–	98.6%	87%	–
Cc1ccc2oc(=O)cc(-c3nc4ccc([N+](=O)[O-])cc4[nH]3)c2c1	76.4%	48.7%	62.9%	64.2%	46.7%	62.1%	49.3%	54%	62.2%	64.4%	59.4%	70.9%	70.1%	61.4%	41.9%	48.9%	28.9%	39.5%	67.7%	63.7%
Clc1ccc(Nc2ncnc3c2sc2ncccc23)cc1	20.2%	46.6%	65.6%	63.9%	32.9%	23%	19.1%	6.42% (active)	41.6%	-21.5% (active)	47.3%	38.1%	47.9%	26.3%	28%	54.5%	23.4%	11.4%	12.2%	74.9%
C=C(C)c1ccc(/C=N/NC(N)=S)cc1	97.6%	89%	116%	96.8%	94.6%	109%	76.5%	99.2%	257%	87.2%	96%	86.1%	104%	97.3%	–	100%	95.1%	88.9%	97.4%	109%
CC(C)c1[nH]ncc1-c1nc2ccc3[nH]ncc3c2c2c1CCCC2	33.9%	42%	52.6%	35.6%	-8.2% (active)	36.7%	43.1%	23%	44%	37.1%	37.5%	35%	-3.19% (active)	40.4%	–	44.2%	45.2%	34.1%	23.6%	–
COc1c(B(O)O)cccc1-c1nc2ccc3[nH]ncc3c2c2c1CCCC2	11.1%	38.5%	82.6%	25.2%	-15.8% (active)	23.2%	34.8%	0.769% (active)	34%	58.1%	25.4%	37.9%	-2.29% (active)	12.5%	–	18.4%	42.3%	26.6%	-15.4% (active)	–
COc1cc(NC(C)CCCN)c2ncccc2c1Oc1ccc(Cl)cc1 (stereo not drawn)	74.8%	52.2%	88.1%	42.4%	79.5%	77.5%	–	81.2%	88.5%	74.4%	84.5%	34.5%	78.7%	91%	72.7%	63.9%	81%	91.1%	39.9%	109%
Cc1n(Cc2ccc3ccccc3n2)cc[n+]1Cc1ccc2ccccc2c1	26.6%	11.5%	-30.2% (active)	2.1% (active)	9.37% (active)	20.8%	9.7% (active)	14.3%	-15.1% (active)	18.2%	86.8%	6.64% (active)	-2.2% (active)	7.14% (active)	14%	10.4%	–	-26.6% (active)	-43.7% (active)	16.1%
CCCOC(=O)C1c2cc3c(cc2CC(C)C1C(=O)OCCC)OCO3 (stereo not drawn)	112%	99.6%	104%	90%	93.3%	106%	83%	122%	76.9%	100%	108%	72%	85.6%	98.9%	95.2%	82.9%	–	75.4%	65.4%	103%
